Most compounds without a hit are left out; they make up all but 3% or so of the library.
SARS PLpro yeast = qHTS of Yeast-based Assay for SARS-CoV PLP; S. cerevisiae expressing SARS-CoV PLpro, growth rescue; Potency, µM (doses to about 32.9 µM), most hits filed as activators; 330,000 tested, 0.19% active; AID 485353, 2010; calls by dose curve; further: nearly all actives have a fitted effect of over 55% in size
Sm TGR inh = qHTS Assay for the Inhibitors of Schistosoma Mansoni Peroxiredoxins | Schistosoma mansoni thioredoxin glutathione reductase (TGR), Q962Y6 | purified TGR, DTNB reduction, TNB absorbance 405 nm | Potency, µM (top dose mostly 114 µM), actives largely listed as inhibitors | 360,000 tested, 3% active; active means well fitted inhibition curve with a large enough effect; inconclusive means small, poorly fitted or top-dose-only effect; inactive means no such curve, though single readings can be large or run the other way; further: nearly all actives have a fitted effect of over 60% in size
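Kinetic colorimetric format: TGR-catalysed, NADPH-driven DTNB reduction monitored via TNB absorbance. Enzyme dispensed at 20 nM; compound exposure 15 min at room temperature before reaction start.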
A number is an active result; n = inactive; u = inconclusive; x = no result given; [ ] = dose if it differs, or a comment.

SMILES	SARS PLpro yeast	Sm TGR inh
O=C(Nc1ccccc1F)c1nc(SCc2ccccc2F)ncc1Cl	x	n
CCOc1ccccc1NC(=O)CSc1ccc2nc(-c3ccccc3)cn2n1	x	n
COc1cccc(CN2C(=O)N(c3ccc(C)cc3)C(=O)C2CC(=O)Nc2cc(OC)cc(OC)c2)c1 (centres undefined)	x	n
c1ccc(-c2ccc(C3=Nn4c(nnc4-c4cccs4)SC3)cc2)cc1	n	n
O=C(/C=C/c1ccco1)Nc1ccccc1C(=O)O	n	18µM
CCN(CC)CCN(C(=O)CCS(=O)(=O)c1ccccc1)c1nc2cc3c(cc2s1)OCO3	n	8.9µM
O=C(O)/C=C\C(=O)Nc1ccccc1F	n	n
COc1ccc2c3c(c(=O)oc2c1)C1O[C@](c2ccsc2)(Cc2ccccc21)O3	n[6.58 µM]	u
Cc1ccc(C)n1-c1ccc(C(=O)Nc2ccccc2F)cc1	n	50µM
CN1CCN(C(c2ccccc2)c2ccccc2)CC1	x	n
COc1cccc(CN2CCC(n3nccc3NC(=O)CCCc3ccccc3)CC2)c1O	n	8.9µM
CCC(=O)Nc1cc(C)c(O)c(-c2nc3ncccc3o2)c1	x	n
O=C(CCc1nc2cccnc2n1Cc1cccs1)Nc1cccc(C(F)(F)F)c1	x	n
CCn1cc2nc(SCC(=O)Nc3ccccc3F)n(Cc3ccc(C)cc3)c(=O)c2n1	x	n
CCOC(=O)c1ccccc1NC(=O)Cn1ncc2c([nH]c3ccccc32)c1=O	x	n
CNS(=O)(=O)c1cn(CC(=O)Nc2cccc(OC)c2)cc1S(=O)(=O)NC	x	n
CCCCCc1c2c(cc(O)c1C(=O)O)OC(=O)c1cc(C(=O)CCCC)c(OC)cc1O2	n	x
O=C(NCc1cccnc1)Nc1cccc(Cl)c1	n	n
Cc1nc2ccccc2n1CCC(=O)O	n	n
CCCSc1nnc(NC(=O)Nc2ccc(F)cc2)s1	n	89µM
COc1cc2c(cc1OC)C(c1ccc(F)cc1)N(c1ccccc1)C(=O)C2 (centres undefined)	x	n
Cc1ccc2[nH]c3c(c2c1)CN(C(=O)CN1CCSCC1)CC3	n	n
O=C(Cn1c(SCCOc2ccccc2)nc2ccccc21)N1CCOCC1	x	n
O=C(Nc1c(-c2ccccc2)nc2ccccn12)c1ccco1	n	n
COc1ccc(C(=O)/C=C/C(=O)N(Cc2ccccc2OC)C(C(=O)NC2CCCCC2)c2ccncc2)c(O)c1 (centres undefined)	n	n
SMILES	SARS PLpro yeast	Sm TGR inh
COc1ccc(C2=NO[C@@H]3[C@@H]4C[C@@H]([C@H]5C(=O)N(c6ccc7c(c6)OCO7)C(=O)[C@@H]45)[C@H]23)cc1OC	n	n
O=C(NNc1ccc(Cl)cc1)c1c(F)cccc1Cl	n	n
COc1ccc(NC(=O)c2cccc(N3CCCS3(=O)=O)c2)cc1OC	x	n
Cn1c(=O)c2c(SCC(=O)N3CCc4ccccc43)nc(-c3ccccc3Cl)nc2n(C)c1=O	x	n
CN1CCN(C(=O)C2=C[C@@H](c3ccc(C(F)(F)F)cc3)C[C@@H](OCCCCO)O2)CC1	n	45µM
O=C1CC(N2CCN(c3nc4ccccc4s3)CC2)C(=O)N1Cc1cccs1 (centres undefined)	n	11µM
O=C(CSc1nc2ccccc2c2nc3ccccc3n12)NCc1ccco1	n	8.9µM
O=C(O)CCCC(=O)Nc1nc2n(n1)C(c1ccc(F)cc1)CC(c1ccc(Cl)cc1)N2 (centres undefined)	n	n
COc1ccc(Cl)cc1NC(=O)CN(C)S(=O)(=O)c1ccc2c(c1)CCCN2C(C)=O	x	n
O=C(O)CCc1ccc(-c2ccccc2)n1CC(=O)Nc1cccc(C(F)(F)F)c1	n	n
COc1ccc2oc(C(=O)N3CCN(c4ncccn4)CC3)c(C)c2c1	n	n
COc1ccc(-c2cn3nc(N4CCCC(C(=O)Nc5ccccc5F)C4)sc3n2)cc1 (centres undefined)	x	n
Cc1ccc(NC(=O)C2CCCN(S(=O)(=O)c3cccc4cccnc34)C2)c(C)c1 (centres undefined)	x	n
CCCCn1c(N)c(N(CCOC)C(=O)c2ccc(-c3ccc(Cl)cc3)o2)c(=O)[nH]c1=O	n	44.7µM
COc1ccc2c(c1)CC/C(=C/c1ccncc1)C2=O	n	n
CCOc1ccc(NC(=O)CC2C(=O)N(c3cccc(C)c3)C(=O)N2CCC2=CCCCC2)cc1 (centres undefined)	x	n
Cc1ccc(CNC(=O)C2CCC(CNS(=O)(=O)c3ccc(C)cc3)CC2)cc1 (centres undefined)	x	n
S=C(Nc1ccccc1)Nc1nccs1	n	11µM
CCc1c(C(C)S(=O)(=O)c2ccccc2)[nH]c(=O)n1CC (centres undefined)	n	1µM
CCOc1ccc(CNC(=O)c2ccccc2NC(=O)c2nsc3ccccc23)cc1	x	n
CCc1ccc(N2C(=O)CC(N3CCN(c4ccccn4)CC3)C2=O)cc1 (centres undefined)	n	22.4µM
CC(C)=C1C2CCC1C1C(=O)N(c3ccc4c(c3)OCO4)C(=O)C21 (centres undefined)	n	n
Clc1ccc(/C=C/c2nc3ccccc3[nH]2)cc1	n	25µM
O=C(/C=C/c1ccco1)Nc1ccc(Cl)c(S(=O)(=O)N2CCOCC2)c1	n	8.91µM
CCC(CC)c1nn2c(=O)cc(COc3ccc(NC(=O)c4ccc(C)cc4)cc3)nc2s1	x	n
SMILES	SARS PLpro yeast	Sm TGR inh
CCOc1ccc(NC(=O)c2nn(C)c3c2COc2ccccc2-3)cc1	x	7.94µM
CCOC(=O)C1CCN(C(=O)Cn2ncc3c4ccccc4n(Cc4ccccc4F)c3c2=O)CC1	x	n
NS(=O)(=O)c1ccc(Cc2ncc(C(F)(F)F)cc2Cl)s1	n	n
CCC(C)[C@H](N)c1nnc(SCc2ccc(Cl)c(Cl)c2)o1 (some centres undefined)	x	n
COc1ccc(-n2c(=O)c3c4c(sc3n3c(SC(C)C)nnc23)COC(C(C)C)C4)cc1 (centres undefined)	x	n
CCOc1ccc(C2=NC(c3cccs3)=Nc3ccc(CC)cc3N2)cc1OCC	x	n
CCCCN(C(=O)NC(=O)Nc1ccccc1C)S(C)(=O)=O	n	n
CCC(=O)N1CCc2cc(S(=O)(=O)CCC(=O)N3CCN(c4ccccc4Cl)CC3)ccc21	x	n
Cc1sc2c(c1C)c(=O)n(-c1ccc(Cl)cc1)c(=O)n2CC(=O)c1ccccc1	x	n
CC(=O)N=c1sc2ccccc2n1C	n	n
C#CC(=O)N(c1ccc(OC)c(OC)c1)C(C(=O)NC1CCCC1)c1cccs1 (centres undefined)	n	5.6µM
Cc1ccc(NC(=O)/C(C#N)=C/c2cc(C)n(-c3ccc(Br)cc3)c2C)cc1C	x	n
Cc1cc(C)c(NC(=O)C2CCN(c3nn4c(=O)cc(C)nc4s3)CC2)c(C)c1	x	n
CC(=O)Oc1cc2c(C(=O)NCCCN3CCOCC3)c(C)oc2c2ccccc12	n	35µM
O=C(CSc1ncc2c(n1)-c1ccccc1N(Cc1ccc(Cl)cc1)S2(=O)=O)c1ccccc1	x	n
O=c1c2ccccc2nc(COc2ccccc2)n1/N=C/c1ccco1	n	40µM
CCN(CC(=O)Nc1ccc(NC(C)=O)cc1)C(=O)/C=C/c1ccccc1	x	n
COc1cc(NC(=O)C2=C(C)Nc3nnnn3C2c2ccc(SC)cc2)c(OC)cc1Cl (centres undefined)	x	n
Cc1cc(NCCCCO)n2c(nc3ccccc32)c1C#N	n	n
CC1=CC(c2ccc(Cl)cc2)n2nc(NC(=O)CCC(=O)O)nc2N1 (centres undefined)	n	10µM
O=C1CCCc2c1cc(C(=O)O)c(=O)n2-c1ccccc1	n	n
C#CC[N+](C)(C)CC#Cc1ccc(Cl)cc1	n	40µM
Cc1nnc(SCC(=O)NC2CC2)s1	n	n

Source: PubChem
